Among the data in PubChem BioAssay (NCI) are growth inhibition values, retold here.

The panel holds about 79,000 compounds, 15% with a hit somewhere; the sample as a whole holds those more often. A number with no mark means an inactive call. Calls of active or inactive are those of the source. No stated cut-off is given here; in the data, active means growth inhibition above about 70%; inactive means the rest.

A short description of the first assay: NCI Yeast Anticancer Drug Screen. Data for the cln2 rad14 strain (AID 165).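 Further: 0% = growth equal to vehicle treated cultures.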 The following applies: S. cerevisiae cln2 rad14 strain, at 50.0 µM (retest, dose inferred, filed as 5.0), active compounds read high. Summed up:
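Readout is yeast growth inhibition versus vehicle-treated controls, using a strain with cln2 and rad14 alterations exposed to compound.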
For `CC(CC(C#CCN(C)C)N(C)C)CC(C)(C)C` (stereo not drawn), the growth inhibition is 24%.

On to `CCCCCCCCCCNC(=O)C[n+]1cccc(C(=O)NCc2ccccc2)c1`, for which the growth inhibition is 99% (active).

Turning to `Cc1ccc(N2C(N)=C(C#N)C(C#N)(C#N)C2c2ccccc2)cc1` (stereo not drawn), the growth inhibition was 41%.

Consider `O=[N+]([O-])c1cccc(Cl)c1C(Nc1nncs1)Nc1nncs1`, for which the growth inhibition was 20%.

Consider `CCCC(C(=O)OCCNC1CCCCC1)c1ccccc1` (stereo not drawn), for which the growth inhibition was 47%.

For the compound `BrCc1ccc([Si](c2ccccc2)(c2ccccc2)c2ccc(CBr)cc2)cc1`, the growth inhibition is -25%.

For the compound `CCCCC(O)(c1ccccc1)C(O)(c1ccccc1)c1c(F)c(F)c(F)c(F)c1F` (stereo not drawn), the growth inhibition was 98% (active).

With `C/C=C\C=N\NC(N)=S`, the growth inhibition was -3%.

`NCCc1ccc2oc3cc(=O)c4ccccc4c-3nc2c1`: the growth inhibition was 8%.

Consider `CC(C)=CCc1ccc(O)cc1`, for which the growth inhibition is 96% (active).

As to `CCCCCCCCCCCCCC/[N+]([O-])=C/c1ccc([N+](=O)[O-])o1`, the growth inhibition was 13%.

As for `Fc1ccc(CSC(=S)Nc2ccc(Br)cc2)cc1`, the growth inhibition is 99% (active).

Take `C/C(=N\NC(=S)N1CCN(C2CCCCC2)CC1)c1ccccn1`: the growth inhibition is 59%.

Take `Cc1ccccc1N=Nc1sc(N)nc1-c1ccccc1`: the growth inhibition was 88% (active).

With `CN(c1ccc(C(N)=O)cc1)c1c(O)c2ccccc2[nH]c1=O`, the growth inhibition was 42%.

With `Fc1ccc(CSC(=S)Nc2cccc(C(F)(F)F)c2)cc1`, the growth inhibition was 99% (active).

Consider `COc1ccccc1C(C)c1ccc2ccccc2c1C(=O)O` (stereo not drawn), for which the growth inhibition is 93% (active).

`CNC(=O)OCc1c(-c2ccccc2)c(-c2ccccc2)n(-c2ccc(OC)cc2)c1COC(=O)NC`: the growth inhibition is 98% (active).

In the case of `Cc1cc(SCC(=O)c2ccc(Cl)cc2)cc(C)[o+]1`, the growth inhibition was 73% (active).

With `Cn1cnc([N+](=O)[O-])c1Sc1nc2ccccc2s1`, the growth inhibition is 74% (active).

For `CCOC(=S)SSC(=S)NCCNC(=S)SSC(=S)OCC`, the growth inhibition was 30%.

In the case of `Cc1nc(C)c(C(=O)NNC(=O)C[N+](C)(C)C)cc1C(=O)NNC(=O)C[N+](C)(C)C`, the growth inhibition was -4%.

As to `CC/C(=C(\CC)c1ccc(O)c(CN(CC)CC)c1)c1ccc(OC)cc1`, the growth inhibition was 80% (active).

For `CC(C)N(C(=O)CC1(O)CCCCC1)C(C)C`, the growth inhibition was 4%.

Regarding `CCCCN(CCCC)CC(O)c1cc(-c2ccc(Cl)cc2)nc2cc(C)ccc12` (stereo not drawn), the growth inhibition is 97% (active).

In the case of `C/C(=C\c1ccccc1Cl)c1ccccn1`, the growth inhibition was 7%.

As to `O=C(OC1C2CCC2C2CC21)c1cc([N+](=O)[O-])cc([N+](=O)[O-])c1` (stereo not drawn), the growth inhibition is 98% (active).

Regarding `O=c1[nH]c2c([N+](=O)[O-])cc(Cl)cc2nc1/C=C(\O)c1ccc(F)cc1`, the growth inhibition is 42%.

With `CC(=O)N[C@H]1CC[C@H]2[C@@H]3CCC4=CC(=O)CC[C@]4(C)[C@H]3CC[C@]12C`, the growth inhibition was 97% (active).

With `CC12OC(=O)C(C(N)=O)=C1C=C(c1ccccc1)CC2c1ccccc1` (stereo not drawn), the growth inhibition is 21%.

As to `Cn1c2nc(-[n+]3ccccc3)nc-2c([O-])n(C)c1=O`, the growth inhibition is 7%.

For `COc1cc(NCCCCCCCC2CCCCN2)c2ncccc2c1` (stereo not drawn), the growth inhibition was 94% (active).

With `Nc1ncnc(N2CCOCC2)c1N`, the growth inhibition was 2%.

Regarding `CCCCCCCCCCCCNCC(=O)O`, the growth inhibition was 53%.

As to `O=C(O)C1C2CC3CC(C2)CC1C3` (stereo not drawn), the growth inhibition was 21%.

As for `CC(=O)OC1CCC2(C)C(=CCC3C2CCC2(C)C3CC(C(N)=O)C2C(C)=O)C1` (stereo not drawn), the growth inhibition was 57%.

As to `CC1(C)CC(=N/O)/C(=N/O)C(=N\NC(N)=S)/C1`, the growth inhibition is 28%.

Take `CCCCCCCCCCCCCCCCCC1=NCCN1`: the growth inhibition is 99% (active).

On to `O=c1c2ccccc2c2ccccc2c(=O)n1-c1cc2c3ccccc3ccc2c2ccccc12`, for which the growth inhibition was -10%.

The same assay, now with this note: S. cerevisiae cln2 rad14 strain, at 50.0 µM, active compounds read high.
Consider `CC(CC(C#CCN(C)C)N(C)C)CC(C)(C)C` (stereo not drawn), for which the growth inhibition was -7.5%.

With `CCCCCCCCCCNC(=O)C[n+]1cccc(C(=O)NCc2ccccc2)c1`, the growth inhibition is 98.8% (active).

For `Cc1ccc(N2C(N)=C(C#N)C(C#N)(C#N)C2c2ccccc2)cc1` (stereo not drawn), the growth inhibition was 24.4%.

On to `O=[N+]([O-])c1cccc(Cl)c1C(Nc1nncs1)Nc1nncs1`, for which the growth inhibition is 26.6%.

Consider `CCCC(C(=O)OCCNC1CCCCC1)c1ccccc1` (stereo not drawn), for which the growth inhibition is 35.1%.

Regarding `BrCc1ccc([Si](c2ccccc2)(c2ccccc2)c2ccc(CBr)cc2)cc1`, the growth inhibition is 78.5% (active).

With `CCCCC(O)(c1ccccc1)C(O)(c1ccccc1)c1c(F)c(F)c(F)c(F)c1F` (stereo not drawn), the growth inhibition is 97.3% (active).

As to `C/C=C\C=N\NC(N)=S`, the growth inhibition was -24.6%.

Regarding `NCCc1ccc2oc3cc(=O)c4ccccc4c-3nc2c1`, the growth inhibition was 28.7%.

Take `CC(C)=CCc1ccc(O)cc1`: the growth inhibition is 34.8%.

Turning to `CCCCCCCCCCCCCC/[N+]([O-])=C/c1ccc([N+](=O)[O-])o1`, the growth inhibition is 29.8%.

As to `Fc1ccc(CSC(=S)Nc2ccc(Br)cc2)cc1`, the growth inhibition was 56.2%.

For `C/C(=N\NC(=S)N1CCN(C2CCCCC2)CC1)c1ccccn1`, the growth inhibition was 97.1% (active).

With `Cc1ccccc1N=Nc1sc(N)nc1-c1ccccc1`, the growth inhibition is -4.85%.

Consider `CN(c1ccc(C(N)=O)cc1)c1c(O)c2ccccc2[nH]c1=O`, for which the growth inhibition was 24.9%.

Consider `Fc1ccc(CSC(=S)Nc2cccc(C(F)(F)F)c2)cc1`, for which the growth inhibition was 99.5% (active).

Take `COc1ccccc1C(C)c1ccc2ccccc2c1C(=O)O` (stereo not drawn): the growth inhibition was 96.1% (active).

Regarding `CNC(=O)OCc1c(-c2ccccc2)c(-c2ccccc2)n(-c2ccc(OC)cc2)c1COC(=O)NC`, the growth inhibition was 84.9% (active).

As for `Cc1cc(SCC(=O)c2ccc(Cl)cc2)cc(C)[o+]1`, the growth inhibition was 88.7% (active).

On to `Cn1cnc([N+](=O)[O-])c1Sc1nc2ccccc2s1`, for which the growth inhibition was 90.7% (active).

With `CCOC(=S)SSC(=S)NCCNC(=S)SSC(=S)OCC`, the growth inhibition is 73.1% (active).

For the compound `Cc1nc(C)c(C(=O)NNC(=O)C[N+](C)(C)C)cc1C(=O)NNC(=O)C[N+](C)(C)C`, the growth inhibition is 7.2%.

As for `CC/C(=C(\CC)c1ccc(O)c(CN(CC)CC)c1)c1ccc(OC)cc1`, the growth inhibition was 99.5% (active).

Take `CC(C)N(C(=O)CC1(O)CCCCC1)C(C)C`: the growth inhibition was 73.8% (active).

As to `CCCCN(CCCC)CC(O)c1cc(-c2ccc(Cl)cc2)nc2cc(C)ccc12` (stereo not drawn), the growth inhibition is 96.2% (active).

Regarding `C/C(=C\c1ccccc1Cl)c1ccccn1`, the growth inhibition was -44.5%.

As for `O=C(OC1C2CCC2C2CC21)c1cc([N+](=O)[O-])cc([N+](=O)[O-])c1` (stereo not drawn), the growth inhibition was 97.8% (active).

Regarding `O=c1[nH]c2c([N+](=O)[O-])cc(Cl)cc2nc1/C=C(\O)c1ccc(F)cc1`, the growth inhibition was 42.2%.

Take `CC(=O)N[C@H]1CC[C@H]2[C@@H]3CCC4=CC(=O)CC[C@]4(C)[C@H]3CC[C@]12C`: the growth inhibition is 79.5% (active).

Take `CC12OC(=O)C(C(N)=O)=C1C=C(c1ccccc1)CC2c1ccccc1` (stereo not drawn): the growth inhibition is 82.5% (active).

On to `Cn1c2nc(-[n+]3ccccc3)nc-2c([O-])n(C)c1=O`, for which the growth inhibition is 70% (active).

As for `COc1cc(NCCCCCCCC2CCCCN2)c2ncccc2c1` (stereo not drawn), the growth inhibition is 96.5% (active).

As to `Nc1ncnc(N2CCOCC2)c1N`, the growth inhibition is 83.8% (active).

For the compound `CCCCCCCCCCCCNCC(=O)O`, the growth inhibition is -6.3%.

Take `O=C(O)C1C2CC3CC(C2)CC1C3` (stereo not drawn): the growth inhibition was -67.8%.

With `CC(=O)OC1CCC2(C)C(=CCC3C2CCC2(C)C3CC(C(N)=O)C2C(C)=O)C1` (stereo not drawn), the growth inhibition was 61.6%.

Turning to `CC1(C)CC(=N/O)/C(=N/O)C(=N\NC(N)=S)/C1`, the growth inhibition is 30.2%.

With `CCCCCCCCCCCCCCCCCC1=NCCN1`, the growth inhibition is 98% (active).

On to `O=c1c2ccccc2c2ccccc2c(=O)n1-c1cc2c3ccccc3ccc2c2ccccc12`, for which the growth inhibition was 68.2%.
